Assay outcomes (PubChem BioAssay)
Shown is part of a subset that was picked to be rich in hits.
LmPK inhibitor – blocks Leishmania mexicana pyruvate kinase activity; AID 1721; 0.37% of 290,000 active; purified LmPK, Kinase-Glo ATP luminescence, 1 h; Potency, µM (doses to about 57.5 µM), actives largely listed as inhibitors; Q27686
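Pyruvate kinase activity monitored as ATP production (luciferase luminescence). Conditions: 0.1 nM enzyme, 0.5 mM PEP, 0.1 mM ADP, 1 h, RT; normalized against uninhibited and no-enzyme wells.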
Shiga toxin inh – inhibitors of Shiga toxin in Vero cells; Vero cells, Shiga toxin protein synthesis inhibition reporter; 9.2% of 290,000 active; inhibition, % at 38.7 µM; in the data active means inhibition mostly above about 28%, no sharp cut-off; inactive means mostly below about 43%
Sm TGR inh – S. mansoni TGR enzyme inhibition; Potency, µM (titrated, usually from 114 µM), actives largely listed as inhibitors; 3% of 360,000 active; Q962Y6; purified TGR, DTNB reduction, TNB absorbance 405 nm; further: nearly all actives have a fitted effect of over 60% in size
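First, TGR (20 nM dispensed) and NADPH were mixed with compound. Second, a 15 min room-temperature incubation followed. Third, further NADPH and then DTNB were added to start the reaction. Finally, TNB absorbance was monitored kinetically.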
Tb PYK inh – inhibitors of Trypanosoma brucei pyruvate kinase | Q57TT1 | TbPYK enzyme, Kinase-Glo Plus ATP luminescence, 45 min | Potency, µM (series often up to 76.8 µM), most hits filed as inhibitors | 0.12% of 410,000 active; further: nearly all actives have a fitted effect of over 50% in size
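Luminescence from Kinase-Glo Plus, added after a 45-minute room-temperature reaction, served as the end-point read-out. The enzyme and substrate were preincubated with compound before ADP (130 uM final) initiated turnover. Concentration-effect curves came from normalized qHTS data.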
Cycloheximide cs – counter-screen hit for Shiga toxin inhibitors, cycloheximide; cell reporter, cycloheximide protein synthesis inhibition counterscreen; max response, %; 12% of 300,000 active; AID 2314; in the data active means max response mostly above about 13%, no sharp cut-off; inactive means mostly below about 14%; further: read at 38.3 µM for the half of the compounds with a filed dose
FBPA Giardia inh – inhibitors of Giardia lamblia fructose-1,6-bisphosphate aldolase. purified Giardia FBPA. Potency, µM (highest dose often 59.6 µM), most hits filed as inhibitors. 0.71% of 290,000 active. A8B2U2; further: nearly all actives have a fitted effect of over 55% in size
Target sequence (A8B2U2 whole entry, looked up): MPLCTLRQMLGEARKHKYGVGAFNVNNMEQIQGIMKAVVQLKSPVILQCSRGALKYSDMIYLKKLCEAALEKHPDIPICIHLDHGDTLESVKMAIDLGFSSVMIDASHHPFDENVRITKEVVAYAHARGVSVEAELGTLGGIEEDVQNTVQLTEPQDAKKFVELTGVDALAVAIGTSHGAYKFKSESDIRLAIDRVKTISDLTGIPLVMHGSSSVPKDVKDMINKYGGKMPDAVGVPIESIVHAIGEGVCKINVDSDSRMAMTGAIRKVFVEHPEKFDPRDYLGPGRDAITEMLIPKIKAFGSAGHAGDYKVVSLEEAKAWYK
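Giardia FBPA (40 nM reagent) was preincubated 10 min at RT with compound (up to 57.5 uM final), then substrate plus GAPDH/TPI/NAD/arsenate coupling system with diaphorase/resazurin was added; resorufin fluorescence (525/598 nm) was read after 20 min.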
Hits are given with their value; 0 = inactive; ? = inconclusive; - = not tested or not shown; + = active, no number; [ ] = another dose, or the depositor's remark. Unless noted, the call rests on the fitted dose curve; in most records, active means well fitted curve in the direction sought with a large enough effect; inconclusive means small, poorly fitted or top-dose-only effect, or another doubt; inactive means no such curve, though single readings can be large; an effect the other way counts as inactive or inconclusive.

SMILES	LmPK inhibitor	Shiga toxin inh	Sm TGR inh	Tb PYK inh	Cycloheximide cs	FBPA Giardia inh
Cc1cc(N(C)N)nc(NC(=O)NS(=O)(=O)c2ccccc2Cl)n1	0	0	0	0	16	?
C=CCn1c(SCC(=O)NNC(=S)Nc2ccccc2)nnc1-c1ccccc1	0	0	0	0	0	0
Cc1cc(C(=O)CSc2nnnn2C)c(C)n1Cc1ccco1	0	87	?	0	71	0
O=C(Nc1ccccc1)N(Cc1cccc(Cl)c1)c1ccccn1	-	-	0	0	-	-
O=S(=O)(c1ccc2ncn(O)c2c1)N1CCOCC1	0	0	0	0	0	0
O=C(NC1CCCCC1)c1cc(-c2ccco2)on1	0	142.9	0	0	36.4	0
CCc1ccc(NC(=O)CSC2=Nc3ccccc3C3=NC(CCC(=O)NCc4cccs4)C(=O)N23)cc1 (stereo not given)	-	-	0	0	-	-
O=C1c2ccccc2C(=O)N1CCSc1ccccc1	0	0	0	0	34	0
C=C1C(=O)OC2CC(C)C3C=CC(=O)C3(C)C(O)C12 (stereo not given)	-	-	-	0	-	-
Cc1cccc(N2CCN(C(=O)Cc3ccccc3[N+](=O)[O-])CC2)c1C	0	0	0	0	27	0
O=C(NC1CC1)c1cc2c(s1)-c1ccccc1OC2	0	104.4	0	0	77.3	0
COc1cc(NC(=O)CN2CCC(C)CC2)c(C)cc1[N+](=O)[O-]	0	+	0	0	0	0
Cc1ccc(NC(=O)c2ccc(CSc3ccccn3)cc2)cc1	0	82	0	0	31	0
COc1cc(/C=N/Nc2ccc(Cl)c(C(=O)O)c2)ccc1OCC(=O)N1C(C)CCCC1C (stereo not given)	0	59	0	0	0	0
O=C(COc1ccc(Br)cc1CO)Nc1ccccc1	0	0	0	0	27	0
COc1ccc(OC)c(CNC(=O)c2ccc(Sc3ccc(C)cc3)c(N)c2)c1	-	-	0	0	-	-
CCC(=O)C1CCCN(C(=O)CCc2nnc(-c3ccc4c(c3)OCO4)o2)C1 (stereo not given)	0	51	0	0	38	0
CC1=C(C(=O)Nc2cccnc2)C(c2cccc(O)c2)n2nc(SCc3ccccc3)nc2N1 (stereo not given)	-	-	0	0	-	-
COc1ccc(CNC(=O)N2CCc3ccccc3C2)cc1	0	58.3	0	0	15.8	0
CCN(Cc1ccc2c(c1)OCCO2)C(=O)CSc1nc(C)nc2sc(C)c(C)c12	-	-	0	0	-	-
Cc1nnc(NC(=O)c2nc(S(=O)(=O)Cc3ccccc3)ncc2Cl)s1	0	86	22µM	0	63	-
COc1ccccc1N1CCN(/N=C/C(Cl)=C/c2ccccc2)CC1	0	81	0	0	33	0
COc1cccc(/C=C2\NC(=O)NC2=O)c1O	0	40.6	0	0	0	0
CCN(CC)S(=O)(=O)c1cc(C(=O)O)ccc1Cl	0	0	0	0	0	?
CCC(=O)O	-	0	-	0	0	0
SMILES	LmPK inhibitor	Shiga toxin inh	Sm TGR inh	Tb PYK inh	Cycloheximide cs	FBPA Giardia inh
Cc1ccc(N=CC=C2OC(C)(C)C(C)(C)O2)cc1	0	66	0	0	20	0
O=C(CC1NCCNC1=O)Nc1ccc(F)c(Cl)c1 (stereo not given)	-	-	0	0	-	-
CC(C)CNc1oc(-c2ccc(F)cc2)nc1C#N	0	39.7	0	0	16.3	0
COc1ccc(C2(C)NC(=O)N(CC(=O)Nc3ccc(Br)cc3F)C2=O)cc1OC (stereo not given)	0	0	0	0	0	0
COc1ccc(CCNC(=O)C(=O)NCC2OCCN2S(=O)(=O)c2cccs2)cc1 (stereo not given)	0	0	0	0	0	0
Cc1ccc(N2C(=O)C3ON(c4ccccc4)C(c4ccncc4)C3C2=O)cc1 (stereo not given)	0	0	15.8µM	0	0	0
COc1cc(CC(=O)NCCc2ccc(OCc3ccccc3)cc2)c([N+](=O)[O-])cc1OC	0	0	0	0	48.9	0
Cc1nn(C(=O)c2ccc(Br)cc2)c(C)c1S(=O)(=O)N1CCOCC1	-	-	?	0	-	-
CCOC(=O)N1CCC(NC(=O)c2ccc3c(c2)N(Cc2cc(C)ccc2C)C(=O)c2ccccc2S3(=O)=O)CC1	-	-	0	0	-	-
Cc1ccc(NC(=O)COc2ccc(Br)cc2CO)cc1	0	0	0	0	26	0
CCN(C(=O)CSc1ncc2c(n1)-c1cc(Cl)ccc1N(Cc1ccccc1)S2(=O)=O)c1cccc(C)c1	-	-	0	0	-	-
Cc1oc(-c2cccc(Cl)c2)nc1CS(=O)(=O)CC(=O)NC1CC1	0	0	40µM	0	0	0
Cc1ccccc1-c1ccc(C(=O)NCc2ccccc2)o1	0	0	0	0	14	0
O=C(Cc1cccc(C(F)(F)F)c1)OCN1C(=O)c2ccccc2C1=O	0	0	0	0	0	0
Cc1ccc(-c2c(C3C4C=CCCC4(C)C(=O)N3Cc3ccccc3)ccc3ccccc23)cc1 (stereo not given)	-	0	-	-	0	0
CCCCc1c2ccccc2nc2[nH]c3ccccc3c12	-	-	-	-	-	0
COc1ccc(OC)c(CNC(=O)c2nn(-c3ccc(OC)c(Cl)c3)c(=O)c3c2c2ccccc2n3C)c1	-	-	0	0	-	-
CCC(=O)N1CCc2cc(CNS(=O)(=O)c3cc(OC)ccc3OC)ccc21	-	0	0	0	0	-
Cc1ccc(C(=O)c2cnc3cc4c(cc3c2S(=O)(=O)c2ccccc2)OCCO4)cc1	0	100.0	0	0	67.8	0
O=C(CN1CCN(Cc2ccccc2)CC1)Nc1nc2ccccc2s1	0	0	0	0	0	0
O=C(Nc1ccc(-n2cnnn2)cc1)c1cn2ccccc2n1	0	0	0	0	22	0
COc1cc2c(cc1NC(=O)Nc1ccc(F)cc1)oc1ccccc12	0	0	0	0	0	0
CSCC(=O)N1CCC(n2nccc2NC(=O)c2ccc3c(c2)OCO3)CC1	0	62	0	0	36	0
CCOc1cc(C2C3=C(CCCC3=O)NC3=C2C(=O)CCC3)cc(Cl)c1O	?	0	0[11.4 µM]	0	0	?
O=C(Nc1ncccc1O)c1ccc(S(=O)(=O)NCc2ccco2)cc1	-	-	-	0	-	-
SMILES	LmPK inhibitor	Shiga toxin inh	Sm TGR inh	Tb PYK inh	Cycloheximide cs	FBPA Giardia inh
Cc1cc2nc(-c3cccc(NC(=O)C(C)C)c3C)oc2cc1C	-	-	0	0	-	-
OC[C@H]1O[C@@H](n2cnc3c(Nc4ccccc4)ncnc32)[C@H](O)[C@@H]1O	0	108	0	0	0	0
COC(=O)c1ccc(COc2ccccc2/C=N/Nc2cccc(C(=O)O)c2)cc1	0	80.0	?	0	55.3	0
COc1cc(C2C(C#N)=C(SC)NC3=C2C(=O)CCC3)ccc1O (stereo not given)	0	0	0	0	0	0
Cc1ccccc1-c1nc(-c2ccc(NC(=O)c3ccc4c(c3)OCO4)cc2)no1	0	80.8	0	-	38.3	0
CCC(C)NC(=O)C1CCN(C(=O)c2ccc(-n3ccc4ccccc43)s2)CC1 (stereo not given)	-	-	0	0	-	-
O=C(COC(=O)CCC(=O)c1ccccc1)NNC(=O)c1ccc(Cl)cc1	-	-	0	0	-	-
